Measurements as given in PubChem BioAssay AID1851 (National Center for Advancing Translational Sciences (NCATS), 2009).
About 5,100 (32%) of roughly 16,000 compounds were called active. Inconclusive results (about 25%) are left out. Calls follow the shape of the dose curve; as a rule, active = well fitted curve in the direction sought with a large enough effect; inconclusive = small, poorly fitted or top-dose-only effect, or effect the other way; inactive = no such curve, though single readings can be large or run the other way. This is one part of the list.

biological target: Cytochrome P450 3A4 (Homo sapiens) (UniProt P08684); assay: Cytochrome panel assay with activity outcomes; settings: recombinant CYP, pro-luciferin dealkylation, luminescence, p450-cyp3a4; series mostly up to 57.1 µM; activity, negative = inhibition: at the top concentration
Sequence (P08684 whole entry, looked up): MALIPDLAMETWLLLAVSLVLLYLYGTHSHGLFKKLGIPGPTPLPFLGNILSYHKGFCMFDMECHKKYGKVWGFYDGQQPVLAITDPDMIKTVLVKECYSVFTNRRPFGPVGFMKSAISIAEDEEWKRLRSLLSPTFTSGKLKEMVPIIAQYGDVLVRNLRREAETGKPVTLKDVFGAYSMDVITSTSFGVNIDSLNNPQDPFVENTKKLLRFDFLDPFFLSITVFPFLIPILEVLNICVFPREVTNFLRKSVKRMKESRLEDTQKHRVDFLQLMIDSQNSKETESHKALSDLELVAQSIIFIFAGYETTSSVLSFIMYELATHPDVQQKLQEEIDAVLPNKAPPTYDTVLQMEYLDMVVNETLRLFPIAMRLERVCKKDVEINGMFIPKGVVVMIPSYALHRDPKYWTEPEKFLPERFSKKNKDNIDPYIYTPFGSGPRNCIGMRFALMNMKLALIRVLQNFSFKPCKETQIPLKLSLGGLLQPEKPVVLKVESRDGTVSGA
% is scaled to controls: 0 for no effect and ±100 for the full control effect.

AC50, inactive:
CCn1cc(C(=O)NCC(=O)OC)c2cc(OC)c(OC)cc2c1=O

AC50, active:
CN(C)c1ncc2nc(CCc3ccccc3)c(=O)n(-c3ccccc3)c2n1 6.31 µM, Cc1cc(OCCn2cc(/C(N)=N/O)c3ccccc32)ccc1Cl 11.2 µM, c1ccc(C(c2ccccc2)N2CCCC3(CCNCC3)C2)cc1 1.26 µM, Cn1nc(C(F)(F)F)c(C(=O)Nc2ccc(F)cc2F)c1Sc1cccc(C(F)(F)F)c1 6.31 µM, Cc1ccc(NC(=O)C(=O)NCc2ccc(/C=C(/C#N)C(=O)NCc3cccnc3)o2)cc1 1.41 µM, Fc1ccc(Cn2c(SCc3ccc(F)c(F)c3)nnc2C(F)(F)F)cc1 15.8 µM, COc1ccc(OC)c2[nH]c(=O)c(CCNC(=O)c3ccc(S(=O)(=O)N4CCCC4)cc3)cc12 15.8 µM, O=C1CC(N(O)C2CC(=O)N(Cc3ccccc3)C2=O)C(=O)N1Cc1ccccc1 (stereo not drawn) 10 µM, CCCC[C@@H]1C[C@H]1C(NC(=O)c1cccs1)c1ccccc1C(F)(F)F (stereo partly drawn) 3.16 µM, O=C(CSc1nnc(-c2ccccc2)n1-c1ccccc1)c1cccs1 7.08 µM, COc1cccc(NC(=O)c2oc3ccccc3c2NC(=O)c2ccc3c(c2)OCO3)c1 1.78 µM, Cc1cc2c(nc1C)CCCCN2C[C@H](C)O/N=C\[C@@H](C)[C@H](OCc1ccccc1)C(C)C 3.98 µM, O=C(Cn1nc(C(F)F)cc1C(F)F)N/N=C/c1ccc2c(c1)OCO2 5.01 µM, CCn1c(SCC(=O)NC(=O)NCc2ccco2)nnc1-c1cccs1 1.26 µM, CS(=O)(=O)Nc1cccc(-c2cc(Nc3ccccc3)ncn2)c1 15.8 µM, CC1(C)CC2(CC(C)(C(=O)CSc3nc4ccccc4s3)OC2=O)C(=O)O1 (stereo not drawn) 10 µM, N#Cc1nc(-c2cccs2)oc1NCc1ccccc1 12.6 µM, CC(C)OC(=O)c1nnn(-c2nonc2N)c1CSc1ccccn1 0.398 µM, Cc1ccc(S(=O)(=O)n2c3ccccc3c3nnc(C(=O)c4ccccc4)nc32)cc1 3.98 µM, CCCCOc1ccc(C(=O)N/C(=C\c2ccc(OC)cc2)C(=O)OCc2ccco2)cc1 3.98 µM, Cc1cc(C)cc(-n2c(O)c(C=NC3CCS(=O)(=O)C3)c3ccccc3c2=O)c1 (stereo not drawn) 10 µM, O=C(c1cc(C(F)(F)F)cc(C(F)(F)F)c1)N1CCC[C@@]2(CCN(Cc3ccccc3)C2)C1 5.01 µM, COC(=O)C/C=C\[C@@H](C)[C@@H](/C=N\OCC[C@H]1C=C[C@H](OC(C)=O)[C@@H](COC(C)=O)O1)NS(=O)(=O)c1ccc(C)cc1 3.98 µM, CC(C)(C)n1nnnc1C(c1cccnc1)N(Cc1ccccc1)Cc1ccco1 (stereo not drawn) 0.794 µM, C/C(CCN1CCCc2nc(C)c(C)cc21)=N\O[C@@H](C)CN1CCCCc2nc(C)c(C)cc21 3.98 µM, Cc1cccc(C)c1NC(=S)NC(=O)CCc1ccccc1 12.6 µM, Cc1cccc(CNc2cc(-c3ccoc3)ncn2)c1 7.94 µM, O=C(Nc1cccc(F)c1)N1CC[C@@]2(CCCN(C(=O)c3cnccn3)C2)C1 12.6 µM, Cc1ccccc1CSc1nccn1-c1ccccc1 5.01 µM, COC(=O)c1ccc(-n2cncn2)c(F)c1 7.94 µM, COc1cccc(Cn2c(=O)cnc3cnc(OC)nc32)c1 10 µM, CO[C@H]1COC(=O)[C@@H](Cc2ccccc2)NC(=O)[C@@H](C)COC(=O)CCC[C@@H]1C 3.16 µM, Cc1cccn2c(=O)c(/C=N/O)c(N3CCCC3)nc12 12.6 µM, N#C/C(=C\c1ccc(O)c(O)c1)C(=O)c1ccc(O)c(O)c1 15.8 µM, COc1cccc(-c2cc(C(F)(F)F)nc(N3CCOCC3)n2)c1 28.2 µM, CCOC(=O)C1=C(C)Nc2ncnn2C1c1cccnc1 (stereo not drawn) 11.2 µM, Cc1ccccc1-c1nc(NC2CC2)c2ccccc2n1 3.98 µM, COc1ccc(NC(=O)c2cc(-c3cccnc3)nc3ccc(C)cc23)cc1OC 1.41 µM, COc1ccc(C(=S)Nc2ccccc2)cc1 31.6 µM, N.N.O=C(O)C1(C(=O)O)CCC1.[Pt] 39.8 µM, Cc1ccc(/C=N/NC(=O)CSc2nc3nc(C)cc(C)n3n2)cc1 15.8 µM, O=C(CSc1c[nH]c2ccccc12)N1CCOCC1 15.8 µM, CCCCn1c(SCC(=O)N2CCCC2)nc2c1c(=O)n(C)c(=O)n2C 17.8 µM, O=c1c2ccccc2c(-c2ccccc2)nn1Cc1ccc(Cl)cc1 17.8 µM, COC(=O)CCSc1cc([N+](=O)[O-])cc2c1c(C1OCCS1)nn2-c1ccccc1 (stereo not drawn) 14.1 µM, CCOc1cccc(C2C(C(=O)c3ccc(C)o3)=C(O)C(=O)N2Cc2ccncc2)c1 (stereo not drawn) 5.01 µM, COc1cccc(CNCCc2c[nH]c3ccccc23)c1OCc1ccccc1F 4.47 µM, O=C(CNC(=O)c1cccs1)NCC(=O)OCc1ccc(Cl)cc1 25.1 µM, CCCc1nnc(NC(=O)CN2C(=O)C3C4C=CC(C4)C3C2=O)s1 (stereo not drawn) 12.6 µM, COc1ccc(C2Nc3ccccc3C(=O)N2Cc2ccco2)cc1COc1ccc([N+](=O)[O-])cc1 (stereo not drawn) 4.47 µM, Cc1cccc(OCCCC(=O)Nc2ccccc2C(F)(F)F)c1 14.1 µM, Cn1cccc1C(=O)N1CCC[C@@]2(CCN(Cc3ccc(C#N)cc3)C2)C1 12.6 µM

activity, negative = inhibition, inactive:
CCN(CC)S(=O)(=O)c1ccc(C(=O)Nc2ncn(Cc3ccccc3)n2)cc1 -5.91%, CCOc1cc(CN2CCN(c3ccc(C(C)=O)cc3)CC2)ccc1OC 4.29%, CCCCCc1nc2c(=O)[nH]c3ccccc3c2o1 -8.01%, CN(C)c1nc2c(c(=O)[nH]c(=O)n2C)n1Cc1ccccc1Br -21%, Cc1ccc(S(=O)(=O)N[C@H](C(=O)N2CCC(C(=O)NCC(=O)O)CC2)C(C)C)cc1 -18.8%, CCOC(=O)CC(NC(=O)c1cccs1)c1ccc(OCC)cc1 (stereo not drawn) -4.62%, COCCNC(=O)C1CCN(S(=O)(=O)N2CCC3(CC2)OCCO3)CC1 -8.44%, O=C(O)c1cc(C(=O)C(=O)c2cc(C(=O)O)c(O)c3ccccc23)c2ccccc2c1O -22.6% [at 11.4 µM], NNS(=O)(=O)c1cc(C(=O)O)cc(C(=O)O)c1 -6.08% [at 11.4 µM], Oc1ccccc1-c1cc(-c2ccccc2)no1 1.55%, COc1ccc2c(C)cc(N3CCOCC3)nc2c1 -8.84%, CCCOc1ccc(C(=O)NC(=S)Nc2nc3ccc(C)cc3s2)cc1 13.6% [at 2.29 µM], CCOc1cccc(NC(=O)CSc2nc(C)c3c(c2C#N)CCCC3)c1 -6.34% [at 11.4 µM], CCN(CC)CC[n+]1ccc2c(C)c3[nH]c4ccc(O)cc4c3c(C)c2c1 -18.3% [at 11.4 µM], C[N+]1(CCOc2ccc([N+](=O)[O-])cc2)CCOCC1 -1.53%, CN(C)[C@H]1C(=O)C(C(=O)NCN2CCCC2)=C(O)[C@]2(O)C(=O)C3=C(O)c4c(O)cccc4[C@@](C)(O)[C@H]3C[C@@H]12 -25.5% [at 25.6 µM], Cc1nc2cnc(Oc3cccc(Cl)c3)nc2n(CCc2ccccc2)c1=O -22.7%, C=CC1=C(C)C2=Cc3c(C=C)c(C)c4[n]3[Sn+2][n]3c(c(C)c(CCC(=O)O)c3=CC3=NC(=C4)C(C)=C3CCC(=O)O)=CC1=N2 -13.5%, CNC(=O)CCc1nc(-c2ccc(C(C)(C)C)cc2)no1 -15.1%, CC(CCc1ccccc1)NC(=O)C(=O)NCCO (stereo not drawn) -10.8%, Cc1c(NC(=O)C(C)N2C(=O)c3ccccc3C2=O)c(=O)n(-c2ccccc2)n1C (stereo not drawn) -4.89%, Cc1ccc(-c2ncccc2OC(=O)C23CC4CC(CC(C4)C2)C3)cc1 -12.5% [at 2.29 µM], Cc1noc(C)c1C(=O)OCC(=O)NC(c1ccccc1)c1ccccc1 -8.57% [at 2.29 µM], CCCc1cc(=O)oc2c(CN3CCOCC3)c(O)ccc12 1.81% [at 2.29 µM], CCN(CC)CCOc1ccc2nc(N(C)C)sc2c1 3.43%, CC(C)Cc1nnc(NC(=O)c2ccc([N+](=O)[O-])cc2)s1 17.9%, O=C1COC(c2ccccc2O)=NN1CCCN1CCCC1 -10.8% [at 11.4 µM], CC(C)(CS)C(=O)N1CCC[C@H]1C(=O)O 3.01% [at 25.6 µM], COCCNC(=O)c1cn(Cc2c(F)cccc2Cl)nn1 3.71%, N[C@@H](Cc1ncccn1)C(=O)O 6.81% [at 11.4 µM], Clc1ccc(CN2CCCN(Cc3ccc(Cl)cc3)C2c2cc3ccccc3c3ccccc23)cc1 -6.95% [at 11.4 µM], Cc1ccccc1NC(=O)c1cnc(Nc2nc3ccccc3s2)nc1C -7.53%, Fc1nc(N2CCCC2)c(F)c(Oc2ccccc2Oc2c(F)c(F)nc(N3CCCC3)c2F)c1F 17.1%, Cn1ncc2c(Cl)ncnc21 -9.04% [at 11.4 µM], CC(C)NC(=O)N1CC[C@@]2(CCCN(C(=O)c3cccn3C)C2)C1 3.62%, CCN1C(=O)[C@H]2[C@H]3[C@H](O)[C@H](O)C/C(=N/O[C@@H]4O[C@@H](COC(C)=O)[C@@H](OC(C)=O)[C@@H](OC(C)=O)[C@H]4OC(C)=O)[C@H]3CC[C@@H]2C1=O -8.67% [at 11.4 µM], CN(C)CCn1c(CO)nc2c1c(=O)n(C)c(=O)n2C -3.94% [at 11.4 µM], Cn1nc(C(F)(F)F)c(/C=N/OC(=O)c2ccc(Cl)cc2)c1Cl -0.892%, C=C(C)COc1ccc2c(c1)CCC1C2CC[C@]2(C)C(=O)/C(=N/O)CC12 (stereo partly drawn) 1.68% [at 11.4 µM], Cc1ccc(N(Cc2ccccc2)Cc2ccccc2)cc1 -22.6% [at 11.4 µM]
